# Tests used:
# Test in all cases: DAPPL (digital affinity profiling via proximity ligation, sequencing); 10 mM Tris-HCl pH 7.5, 50 mM NaCl, 1 mM DTT, 4% glycerol, room temperature, 30 min; GST-TFs on glutathione beads, 16-mer random dsDNA library, 0.1% formaldehyde crosslink after washing; high values mean tight binding
# Settings in all cases: protein: recombinant; tags: N-terminal GST; dsDNA, one strand shown
# [1] = molecular target: T1, ERF (Homo sapiens, UniProt P50548 1-548)
# T1 sequence: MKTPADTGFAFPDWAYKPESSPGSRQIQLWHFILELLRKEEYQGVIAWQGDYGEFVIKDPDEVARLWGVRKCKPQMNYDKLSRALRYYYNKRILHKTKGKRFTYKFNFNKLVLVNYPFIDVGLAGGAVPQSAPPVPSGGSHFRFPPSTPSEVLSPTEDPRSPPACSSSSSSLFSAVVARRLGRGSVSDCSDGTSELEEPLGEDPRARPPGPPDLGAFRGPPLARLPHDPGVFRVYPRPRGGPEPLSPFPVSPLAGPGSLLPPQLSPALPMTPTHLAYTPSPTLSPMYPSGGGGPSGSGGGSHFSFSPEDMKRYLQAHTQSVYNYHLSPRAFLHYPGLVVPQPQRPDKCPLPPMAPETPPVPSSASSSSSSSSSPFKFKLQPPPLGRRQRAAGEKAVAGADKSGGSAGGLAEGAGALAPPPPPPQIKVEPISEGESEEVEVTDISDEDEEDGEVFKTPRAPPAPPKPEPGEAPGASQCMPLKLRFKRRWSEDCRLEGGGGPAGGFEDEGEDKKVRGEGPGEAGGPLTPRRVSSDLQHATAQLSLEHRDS
# Summary of the method: (§1)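 Binding signal is each hexamer's read frequency for a factor divided by its frequency in the tag-only sample. The factors were GST-fused human transcription factors from yeast, captured on glutathione beads, DNA-barcoded and pooled with that sample. Pools were incubated with 200 nmole of a random double-stranded 16-mer DNA library in Tris/NaCl/DTT/glycerol buffer at room temperature for 30 min, then washed, crosslinked with 0.1% formaldehyde, proximity-ligated with BsaI/T4 ligase (1 h, 37 °C), PCR-amplified and sequenced on an Illumina NextSeq500.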
# [2] = molecular target: T2, ETV3L (Homo sapiens, UniProt Q6ZN32 1-361)
# T2 sequence: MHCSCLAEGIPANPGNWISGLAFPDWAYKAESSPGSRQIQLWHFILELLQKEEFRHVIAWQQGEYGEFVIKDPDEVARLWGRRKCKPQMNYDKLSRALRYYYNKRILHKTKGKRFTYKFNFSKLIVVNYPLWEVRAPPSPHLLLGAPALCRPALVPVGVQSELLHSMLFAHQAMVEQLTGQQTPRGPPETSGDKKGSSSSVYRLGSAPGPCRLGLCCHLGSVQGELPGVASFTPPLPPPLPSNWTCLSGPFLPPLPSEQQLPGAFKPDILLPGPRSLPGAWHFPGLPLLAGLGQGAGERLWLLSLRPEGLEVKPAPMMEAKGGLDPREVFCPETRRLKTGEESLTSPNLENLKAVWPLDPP
# Summary of the method: as §1
# [3] = molecular target: T3, ETS2 (Homo sapiens, UniProt P15036 1-469)
# T3 sequence: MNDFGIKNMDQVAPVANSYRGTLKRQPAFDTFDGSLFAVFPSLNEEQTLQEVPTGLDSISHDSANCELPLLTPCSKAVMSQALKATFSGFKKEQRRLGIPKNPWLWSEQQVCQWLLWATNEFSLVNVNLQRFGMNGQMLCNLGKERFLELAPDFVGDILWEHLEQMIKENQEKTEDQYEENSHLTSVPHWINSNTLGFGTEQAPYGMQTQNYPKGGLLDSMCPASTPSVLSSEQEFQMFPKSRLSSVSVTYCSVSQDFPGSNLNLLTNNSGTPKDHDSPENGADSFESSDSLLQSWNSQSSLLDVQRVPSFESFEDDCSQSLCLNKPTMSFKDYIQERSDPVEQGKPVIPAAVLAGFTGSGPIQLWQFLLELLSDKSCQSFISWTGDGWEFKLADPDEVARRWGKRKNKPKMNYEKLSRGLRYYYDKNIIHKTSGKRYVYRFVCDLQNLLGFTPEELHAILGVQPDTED
# Summary of the method: as §1
# [4] = molecular target: T4, SPDEF (Homo sapiens, UniProt O95238 1-335)
# T4 sequence: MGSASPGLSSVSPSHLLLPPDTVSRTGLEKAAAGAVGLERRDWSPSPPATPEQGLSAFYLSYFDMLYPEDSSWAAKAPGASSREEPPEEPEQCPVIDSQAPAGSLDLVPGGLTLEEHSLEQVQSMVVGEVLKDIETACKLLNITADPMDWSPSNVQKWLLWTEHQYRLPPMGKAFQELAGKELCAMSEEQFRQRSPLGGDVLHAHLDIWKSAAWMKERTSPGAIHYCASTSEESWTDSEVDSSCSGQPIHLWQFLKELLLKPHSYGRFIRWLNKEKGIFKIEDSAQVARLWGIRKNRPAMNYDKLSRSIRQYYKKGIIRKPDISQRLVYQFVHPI
# Summary of the method: as §1
# [5] = molecular target: T5, ETV7 (Homo sapiens, UniProt Q9Y603 1-341)
# T5 sequence: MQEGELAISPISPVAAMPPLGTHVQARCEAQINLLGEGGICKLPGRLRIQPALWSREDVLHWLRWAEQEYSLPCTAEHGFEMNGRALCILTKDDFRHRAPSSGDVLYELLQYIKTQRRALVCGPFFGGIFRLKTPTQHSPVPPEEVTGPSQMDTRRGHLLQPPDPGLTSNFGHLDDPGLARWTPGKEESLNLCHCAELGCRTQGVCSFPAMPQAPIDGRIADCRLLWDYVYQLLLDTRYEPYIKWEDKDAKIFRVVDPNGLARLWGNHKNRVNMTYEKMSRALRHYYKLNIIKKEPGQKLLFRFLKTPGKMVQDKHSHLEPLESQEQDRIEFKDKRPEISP
# Summary of the method: as §1
# [6] = molecular target: T6, ELF5 (Homo sapiens, UniProt Q9UKW6-2 1-255)
# T6 sequence: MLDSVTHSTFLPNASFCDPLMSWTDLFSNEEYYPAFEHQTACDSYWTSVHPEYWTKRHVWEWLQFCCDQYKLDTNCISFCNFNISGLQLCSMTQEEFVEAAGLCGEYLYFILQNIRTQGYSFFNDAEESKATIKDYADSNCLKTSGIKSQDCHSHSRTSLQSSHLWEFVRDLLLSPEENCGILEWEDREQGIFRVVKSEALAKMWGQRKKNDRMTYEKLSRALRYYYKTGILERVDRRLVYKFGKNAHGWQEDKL
# Summary of the method: as §1
# [7] = molecular target: T7, ETV3 (Homo sapiens, UniProt P41162-2 1-143)
# T7 sequence: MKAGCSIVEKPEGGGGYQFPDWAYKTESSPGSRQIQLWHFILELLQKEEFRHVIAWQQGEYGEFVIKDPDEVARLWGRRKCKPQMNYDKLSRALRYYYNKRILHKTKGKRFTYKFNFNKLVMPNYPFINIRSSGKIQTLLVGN
# Summary of the method: as §1
# [8] = molecular target: ETV6 (Homo sapiens, UniProt P41212 1-452)
# Summary of the method: as §1
# Chain of ETV6 (P41212 whole entry): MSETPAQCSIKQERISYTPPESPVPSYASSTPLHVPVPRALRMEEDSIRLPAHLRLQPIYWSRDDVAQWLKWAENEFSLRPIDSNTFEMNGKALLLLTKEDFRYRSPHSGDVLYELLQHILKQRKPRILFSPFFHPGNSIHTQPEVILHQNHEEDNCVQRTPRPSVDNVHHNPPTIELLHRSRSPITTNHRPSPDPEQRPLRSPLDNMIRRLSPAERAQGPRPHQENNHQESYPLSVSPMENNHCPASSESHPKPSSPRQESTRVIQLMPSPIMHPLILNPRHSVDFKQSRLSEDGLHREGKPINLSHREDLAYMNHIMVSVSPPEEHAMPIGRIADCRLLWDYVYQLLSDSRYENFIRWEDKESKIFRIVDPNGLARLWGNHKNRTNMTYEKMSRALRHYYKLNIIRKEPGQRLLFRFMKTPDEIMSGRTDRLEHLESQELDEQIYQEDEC
Sequence,binding signal [1],binding signal [2],binding signal [3],binding signal [4],binding signal [5],binding signal [6],binding signal [7],binding signal [8]
TGTTTG,"1.4 fold enrichment (6-mer frequency, TF over GST control)","1.35 fold enrichment (6-mer frequency, TF over GST control)","1.32 fold enrichment (6-mer frequency, TF over GST control)","1.25 fold enrichment (6-mer frequency, TF over GST control)","1.39 fold enrichment (6-mer frequency, TF over GST control)","1.29 fold enrichment (6-mer frequency, TF over GST control)","1.35 fold enrichment (6-mer frequency, TF over GST control)","1.41 fold enrichment (6-mer frequency, TF over GST control)"
CTTGTC,"1.44 fold enrichment (6-mer frequency, TF over GST control)","1.25 fold enrichment (6-mer frequency, TF over GST control)","1.24 fold enrichment (6-mer frequency, TF over GST control)","1.35 fold enrichment (6-mer frequency, TF over GST control)","1.25 fold enrichment (6-mer frequency, TF over GST control)","1.3 fold enrichment (6-mer frequency, TF over GST control)","1.31 fold enrichment (6-mer frequency, TF over GST control)","1.25 fold enrichment (6-mer frequency, TF over GST control)"
TATTGC,"1.31 fold enrichment (6-mer frequency, TF over GST control)","1.4 fold enrichment (6-mer frequency, TF over GST control)","1.36 fold enrichment (6-mer frequency, TF over GST control)","1.31 fold enrichment (6-mer frequency, TF over GST control)","1.36 fold enrichment (6-mer frequency, TF over GST control)","1.27 fold enrichment (6-mer frequency, TF over GST control)","1.41 fold enrichment (6-mer frequency, TF over GST control)","1.38 fold enrichment (6-mer frequency, TF over GST control)"
CTTGTG,"1.59 fold enrichment (6-mer frequency, TF over GST control)","1.4 fold enrichment (6-mer frequency, TF over GST control)","1.5 fold enrichment (6-mer frequency, TF over GST control)","1.41 fold enrichment (6-mer frequency, TF over GST control)","1.41 fold enrichment (6-mer frequency, TF over GST control)","1.44 fold enrichment (6-mer frequency, TF over GST control)","1.51 fold enrichment (6-mer frequency, TF over GST control)","1.22 fold enrichment (6-mer frequency, TF over GST control)"
CCGCAC,"1.46 fold enrichment (6-mer frequency, TF over GST control)","1.55 fold enrichment (6-mer frequency, TF over GST control)","1.47 fold enrichment (6-mer frequency, TF over GST control)","1.46 fold enrichment (6-mer frequency, TF over GST control)","1.4 fold enrichment (6-mer frequency, TF over GST control)","1.59 fold enrichment (6-mer frequency, TF over GST control)","1.61 fold enrichment (6-mer frequency, TF over GST control)","1.56 fold enrichment (6-mer frequency, TF over GST control)"
ATAATT,"1.33 fold enrichment (6-mer frequency, TF over GST control)","1.4 fold enrichment (6-mer frequency, TF over GST control)","1.31 fold enrichment (6-mer frequency, TF over GST control)","1.23 fold enrichment (6-mer frequency, TF over GST control)","1.31 fold enrichment (6-mer frequency, TF over GST control)","1.31 fold enrichment (6-mer frequency, TF over GST control)","1.32 fold enrichment (6-mer frequency, TF over GST control)","1.45 fold enrichment (6-mer frequency, TF over GST control)"
CCTCTG,"1.65 fold enrichment (6-mer frequency, TF over GST control)","1.36 fold enrichment (6-mer frequency, TF over GST control)","1.42 fold enrichment (6-mer frequency, TF over GST control)","1.54 fold enrichment (6-mer frequency, TF over GST control)","1.79 fold enrichment (6-mer frequency, TF over GST control)","1.5 fold enrichment (6-mer frequency, TF over GST control)","1.64 fold enrichment (6-mer frequency, TF over GST control)","1.39 fold enrichment (6-mer frequency, TF over GST control)"
CGGCTA,"1.07 fold enrichment (6-mer frequency, TF over GST control)","1.19 fold enrichment (6-mer frequency, TF over GST control)","1.07 fold enrichment (6-mer frequency, TF over GST control)","1.25 fold enrichment (6-mer frequency, TF over GST control)","1.26 fold enrichment (6-mer frequency, TF over GST control)","1.19 fold enrichment (6-mer frequency, TF over GST control)","1.12 fold enrichment (6-mer frequency, TF over GST control)","1.27 fold enrichment (6-mer frequency, TF over GST control)"
CCCCTG,"1.39 fold enrichment (6-mer frequency, TF over GST control)","1.13 fold enrichment (6-mer frequency, TF over GST control)","1.21 fold enrichment (6-mer frequency, TF over GST control)","1.17 fold enrichment (6-mer frequency, TF over GST control)","1.13 fold enrichment (6-mer frequency, TF over GST control)","1.15 fold enrichment (6-mer frequency, TF over GST control)","1.07 fold enrichment (6-mer frequency, TF over GST control)","1.07 fold enrichment (6-mer frequency, TF over GST control)"
ACCGGA,"2.82 fold enrichment (6-mer frequency, TF over GST control)","2.97 fold enrichment (6-mer frequency, TF over GST control)","3.14 fold enrichment (6-mer frequency, TF over GST control)","4.52 fold enrichment (6-mer frequency, TF over GST control)","2.74 fold enrichment (6-mer frequency, TF over GST control)","3.2 fold enrichment (6-mer frequency, TF over GST control)","3.45 fold enrichment (6-mer frequency, TF over GST control)","3.16 fold enrichment (6-mer frequency, TF over GST control)"
TGCCGC,"1.32 fold enrichment (6-mer frequency, TF over GST control)","1.22 fold enrichment (6-mer frequency, TF over GST control)","1.33 fold enrichment (6-mer frequency, TF over GST control)","1.15 fold enrichment (6-mer frequency, TF over GST control)","1.22 fold enrichment (6-mer frequency, TF over GST control)","1.22 fold enrichment (6-mer frequency, TF over GST control)","1.36 fold enrichment (6-mer frequency, TF over GST control)","1.27 fold enrichment (6-mer frequency, TF over GST control)"
AAGCTA,"1.18 fold enrichment (6-mer frequency, TF over GST control)","1.2 fold enrichment (6-mer frequency, TF over GST control)","1.14 fold enrichment (6-mer frequency, TF over GST control)","1.16 fold enrichment (6-mer frequency, TF over GST control)","1.2 fold enrichment (6-mer frequency, TF over GST control)","1.11 fold enrichment (6-mer frequency, TF over GST control)","1.2 fold enrichment (6-mer frequency, TF over GST control)","1.1 fold enrichment (6-mer frequency, TF over GST control)"
ATTAGG,"1.26 fold enrichment (6-mer frequency, TF over GST control)","1.12 fold enrichment (6-mer frequency, TF over GST control)","1.06 fold enrichment (6-mer frequency, TF over GST control)","1.11 fold enrichment (6-mer frequency, TF over GST control)","1.15 fold enrichment (6-mer frequency, TF over GST control)","1.12 fold enrichment (6-mer frequency, TF over GST control)","1.06 fold enrichment (6-mer frequency, TF over GST control)","1.09 fold enrichment (6-mer frequency, TF over GST control)"
TACAGG,"1.1 fold enrichment (6-mer frequency, TF over GST control)","1.27 fold enrichment (6-mer frequency, TF over GST control)","1.08 fold enrichment (6-mer frequency, TF over GST control)","1.39 fold enrichment (6-mer frequency, TF over GST control)","1.12 fold enrichment (6-mer frequency, TF over GST control)","1.22 fold enrichment (6-mer frequency, TF over GST control)","1.18 fold enrichment (6-mer frequency, TF over GST control)","1.19 fold enrichment (6-mer frequency, TF over GST control)"
CGAAAG,"1.11 fold enrichment (6-mer frequency, TF over GST control)","1.05 fold enrichment (6-mer frequency, TF over GST control)","1.11 fold enrichment (6-mer frequency, TF over GST control)","1.07 fold enrichment (6-mer frequency, TF over GST control)","1.19 fold enrichment (6-mer frequency, TF over GST control)","1 fold enrichment (6-mer frequency, TF over GST control)","1.02 fold enrichment (6-mer frequency, TF over GST control)","1.02 fold enrichment (6-mer frequency, TF over GST control)"

# — article PMC7862700, “An all-to-all approach to the identification of sequence-specific readers for epigenetic DNA modifications on cytosine”
